The entries come from a sample that favours hits as a whole.
ST2 inh: inhibitors of human ST2 (IL1RL1) binding to IL-33, primary screen, biochemical, AlphaLISA; AID 1259354, 2018; 2.3% of 78,000 active; AlphaLISA ST2-Fc/biotin-IL-33 interaction, 1 h; inhibition, % for hits at 17 µM; in the data active = inhibition above about 30%
Target sequence (Q01638 whole entry, looked up): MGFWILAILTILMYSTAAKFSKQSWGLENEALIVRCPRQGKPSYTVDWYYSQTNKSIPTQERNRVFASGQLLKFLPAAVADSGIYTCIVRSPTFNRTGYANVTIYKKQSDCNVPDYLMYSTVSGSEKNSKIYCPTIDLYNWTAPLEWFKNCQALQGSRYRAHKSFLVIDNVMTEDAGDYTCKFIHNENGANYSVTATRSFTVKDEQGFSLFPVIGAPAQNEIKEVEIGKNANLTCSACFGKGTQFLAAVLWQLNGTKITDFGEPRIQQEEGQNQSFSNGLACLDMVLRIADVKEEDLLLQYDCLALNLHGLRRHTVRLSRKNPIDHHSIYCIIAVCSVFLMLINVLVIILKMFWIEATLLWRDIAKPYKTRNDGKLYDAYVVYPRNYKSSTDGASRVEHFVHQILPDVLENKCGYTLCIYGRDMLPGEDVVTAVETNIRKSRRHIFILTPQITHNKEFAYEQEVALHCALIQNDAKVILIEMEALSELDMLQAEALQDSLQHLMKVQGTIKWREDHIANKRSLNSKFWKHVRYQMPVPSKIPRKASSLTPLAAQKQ
Starred values were filed as active, the others as inactive; i = inactive; ! = not confirmed by another sample.

SMILES	ST2 inh
Cc1ccccc1-c1c(C(F)(F)F)oc2c(C)c(O)ccc2c1=O	i
Cc1cccc(NC(=O)Cc2ccc([N+](=O)[O-])cc2)c1	i
CC(c1cccs1)N(C)C(=O)CCN1CCCCCC1=O (stereo not drawn)	i
O=C(NCc1ccccc1)c1ccc2nc3sc4c(c3c(=O)n2c1)CCCC4	i
CCOC(=O)c1c(NC(=O)c2noc3c2CCc2ccccc2-3)sc(C)c1C	i
Cc1nc2cc(-c3ccccc3)nn2c(C)c1CCC(=O)NCc1cccs1	i
c1ccc(CN2CCN(Cc3cccnc3)CC2)cc1	i
O=[N+]([O-])c1ccccc1S(=O)(=O)NCc1cccnc1	i
O=S(=O)(c1ccccc1)c1nc(-c2ccc(F)cc2)oc1NCc1ccccc1	i
Cc1cccc(NC(c2cccc(F)c2)c2ccc3cccnc3c2O)n1 (stereo not drawn)	i
O=[N+]([O-])c1cc(Br)cc(C=Nc2ccc(Br)cc2)c1O	i
COc1ccc(N/C=C(/c2cc(O)ccc2O)[N+](=O)[O-])cc1	45%*
COc1ccc(OCc2nc3ccccc3[nH]2)cc1	i
CNC(=O)N1C(=O)C(=O)c2ccccc21	i
Cc1ccc(/C=C2\CS/C(=C\c3ccc(C)o3)C2=O)o1	60%*
COc1ccc(NS(=O)(=O)c2ccc(NS(=O)(=O)c3ccc(C)cc3)cc2)cc1	i
Cc1cc(C(F)(F)F)nc(CCNC(=O)C2CCC(=O)N(C3CC3)C2)n1 (stereo not drawn)	i
CCC(=O)N1c2ccc(S(=O)(=O)N3CCCCC3)cc2CC1C(=O)N1CCCC1 (stereo not drawn)	i
Cc1nc2ccccc2c2c1C(=O)N(c1cccnc1Cl)C2=O	i
Cc1ccc(OCCCCn2cnc3ccccc3c2=O)c([N+](=O)[O-])c1	i
Cc1c(Cl)cccc1NS(=O)(=O)c1ccc2[nH]cc(C(=O)N3CCCC3)c(=O)c2c1	i
CC(C)(C)C1CCc2c(sc(NC(=O)c3cc(-c4ccco4)on3)c2C#N)C1 (stereo not drawn)	i
CN(CCc1ccccn1)[C@H]1[C@@H]2OC[C@@H](O2)[C@@H](NCc2ccc(F)cc2)[C@@H]1O	32%*
COc1ccc(-c2csc(/C(C#N)=C\Nc3cccc(C(F)(F)F)c3)n2)cc1OC	i
O=C(Nc1cccc(NC(=O)c2ccco2)c1)c1cccc(Br)c1	53%*
SMILES	ST2 inh
COc1ccc(NC(=O)c2cccc(Oc3ccc(C(F)(F)F)cc3[N+](=O)[O-])c2)cc1	i
CCCc1cc(C(=O)N2CCC(Cc3nn(C)c(=O)n3CC)CC2)ccn1	i
O=C1NCCN2CCN(C(=O)Nc3ccc(-c4ccccc4)cc3)CC12 (stereo not drawn)	i
CCN(CC)c1ccc(NS(=O)(=O)c2ccc(OC)cc2)cc1	35%*
COc1cc2c(cc1OC)CN(C(=O)CC1C(=O)NCCN1Cc1ccccn1)CC2 (stereo not drawn)	i
Cc1cc(N2CCC(C)CC2)nc2ccc(NC(=O)C3CCCO3)cc12 (stereo not drawn)	i
Cc1ccc(C)c(S(=O)(=O)N2CCN(c3nc(C)cc(Nc4ccccc4)n3)CC2)c1	i
Cc1ccc(-c2csc(NC(=O)c3ccc(S(=O)(=O)N4CCc5ccccc54)cc3)n2)o1	39%*
CC1CN(S(=O)(=O)c2ccc(Oc3ccccc3)cc2)CC(C)O1 (stereo not drawn)	i
Cc1nn(C(=O)c2ccc([N+](=O)[O-])cc2)c(C)c1Sc1ccccc1	42%*
O=C(O)c1cccc(NC(=O)c2cccc(C(=O)Nc3cccc(C(=O)O)c3)c2)c1	i
O=C1NC[C@@H](CCC(=O)N2CCN(c3ccccn3)CC2)N2C[C@@H](NCc3ccc(F)cc3)C[C@@H]12	i
CCOC(=O)N1CCN(C2CCCN(Cc3cn[nH]c3-c3ccc(Cl)cc3)C2)CC1 (stereo not drawn)	i
Cc1ccc2nc(-c3ccc(N=Cc4ccc5c(c4)OCO5)cc3O)oc2c1	32%*
O=C(NCc1ccccc1)c1ccc2nc3ccc(Cl)cc3c(=O)n2c1	i
CC(C)NC(=O)c1cc(-c2ccncc2)nc2ccccc12	i
COc1ccc(N2C(=O)S/C(=C\c3ccc(O)cc3)C2=O)cc1	i
CC(=O)NC1C(=O)N=C(SCC(=O)c2ccc(Br)cc2)NC1=O (stereo not drawn)	i
O=[N+]([O-])c1cccc(CN2CCC(N3CCCCC3)CC2)c1	i
COc1ccc(C2=NN(S(=O)(=O)c3ccc(C)cc3)C(c3ccc(F)cc3)C2)cc1OC (stereo not drawn)	i
COCCNC(=O)[C@@H](C)[C@@H]1CC[C@@]2(C)CC[C@H](NC(=O)c3ccccc3)[C@@H](C)[C@@H]2[C@H]1O	i
COC(=O)c1c[nH]n2c(=O)c(Cc3ccccc3F)c(C)nc12	i
c1ccc(-c2cccc(CN3CCC(OCc4cccnc4)CC3)c2)nc1	i
COc1ccc(N(CC(=O)N2CCN(C)CC2)S(=O)(=O)c2ccc(C)cc2)cc1OC	i
CCc1[nH]c2c(CNC(=O)CC3C=CS(=O)(=O)C3)cc(C)cc2c1C (stereo not drawn)	i
SMILES	ST2 inh
Nc1c(C(=O)Nc2cccc(C(F)(F)F)c2)sc2nc3c(cc12)CCCCC3	42%*
CCCCNS(=O)(=O)c1c(C)[nH]c(=O)[nH]c1=O	i
CC(=O)Nc1ccc(S(=O)(=O)N(CC2C(C)C=C(C)CC2C)C2CCCCC2)cc1 (stereo not drawn)	32%*
Cc1ncsc1CCC(=O)N1CCC(O)(c2ccc(F)cc2)CC1	i
Cc1nn2c(=O)/c(=C/c3ccc(O)cc3)sc2nc1=O	i
COc1ccc(NC(=O)CSc2nnc(NC(=O)c3ccccc3Br)s2)cc1	i
O=S(=O)(Nc1ccc(S(=O)(=O)Nc2ccc(Cl)cc2)cc1)c1ccccc1	i
COc1ccc(C2CC(c3cccs3)=NN2S(=O)(=O)c2ccc(C)cc2)cc1 (stereo not drawn)	32%*!
O=C(c1ccc(O)cc1)c1c(O)cc(O)c([C@@H]2O[C@H](CO)[C@@H](O)[C@H](O)[C@H]2O)c1O	i
O=[N+]([O-])c1ccc(CN2CCN(Cc3ccccc3)CC2)o1	i
Cc1ccc(C2C(C#N)=C(N)Oc3c2sc2ccccc32)o1 (stereo not drawn)	39%*
Cc1ccc(NCN2C(=O)c3ccccc3C2=O)c(C)c1	i
COc1ccc(C(=O)NCCNc2ccc([N+](=O)[O-])cc2)cc1Cl	i
COc1ccc(Br)cc1/C=C1\C(=O)N(c2cccc(Cl)c2)N=C1C	i
COc1ccc(-n2c(C)c3c(C)nnc(C)c3c2C)cc1OC	31%*
COc1cccc(OCCOc2ccc(/C=C3/C(=O)N(c4ccccc4)N=C3C)cc2OC)c1	43%*
CCCCn1cnc2c(cnn2-c2ccc(F)cc2)c1=O	i
CCOc1ccc(-c2csc(/C(C#N)=C/c3ccc(OC)cc3)n2)cc1	54%*

Assay outcomes deposited in PubChem by Paczesny and Yang Labs, IUPUI and University of Michigan.
